Results filed as inconclusive are left out. Active and inactive are the calls of the source. Unless noted, no stated cut-off is given here; in the data, active means inhibition above about 30%; inactive means the rest.
Assays:
[1] = reducers of endogenous Her2 protein level, primary screen, SKBR3 breast tumor cells, AlphaScreen, ATP viability (AID 461;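 active means Her2 level under about 52% in both replicate screens, with viability over 70% of control, limit read from the data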;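 on Her2 level: lower value means less Her2 protein in the cells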;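 on viability: percent of carrier control wells set as 100% viability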); details: 18-24 h, measured here: SKBR3 viability, ATP luminescence, at 10 µM
[2] = target: Receptor tyrosine-protein kinase erbB-2 (Homo sapiens) (UniProt P04626); assay: as above; details: 18-24 h, at 10 µM, stronger effect = lower value
Receptor tyrosine-protein kinase erbB-2 (Homo sapiens), sequence (P04626 whole entry, looked up): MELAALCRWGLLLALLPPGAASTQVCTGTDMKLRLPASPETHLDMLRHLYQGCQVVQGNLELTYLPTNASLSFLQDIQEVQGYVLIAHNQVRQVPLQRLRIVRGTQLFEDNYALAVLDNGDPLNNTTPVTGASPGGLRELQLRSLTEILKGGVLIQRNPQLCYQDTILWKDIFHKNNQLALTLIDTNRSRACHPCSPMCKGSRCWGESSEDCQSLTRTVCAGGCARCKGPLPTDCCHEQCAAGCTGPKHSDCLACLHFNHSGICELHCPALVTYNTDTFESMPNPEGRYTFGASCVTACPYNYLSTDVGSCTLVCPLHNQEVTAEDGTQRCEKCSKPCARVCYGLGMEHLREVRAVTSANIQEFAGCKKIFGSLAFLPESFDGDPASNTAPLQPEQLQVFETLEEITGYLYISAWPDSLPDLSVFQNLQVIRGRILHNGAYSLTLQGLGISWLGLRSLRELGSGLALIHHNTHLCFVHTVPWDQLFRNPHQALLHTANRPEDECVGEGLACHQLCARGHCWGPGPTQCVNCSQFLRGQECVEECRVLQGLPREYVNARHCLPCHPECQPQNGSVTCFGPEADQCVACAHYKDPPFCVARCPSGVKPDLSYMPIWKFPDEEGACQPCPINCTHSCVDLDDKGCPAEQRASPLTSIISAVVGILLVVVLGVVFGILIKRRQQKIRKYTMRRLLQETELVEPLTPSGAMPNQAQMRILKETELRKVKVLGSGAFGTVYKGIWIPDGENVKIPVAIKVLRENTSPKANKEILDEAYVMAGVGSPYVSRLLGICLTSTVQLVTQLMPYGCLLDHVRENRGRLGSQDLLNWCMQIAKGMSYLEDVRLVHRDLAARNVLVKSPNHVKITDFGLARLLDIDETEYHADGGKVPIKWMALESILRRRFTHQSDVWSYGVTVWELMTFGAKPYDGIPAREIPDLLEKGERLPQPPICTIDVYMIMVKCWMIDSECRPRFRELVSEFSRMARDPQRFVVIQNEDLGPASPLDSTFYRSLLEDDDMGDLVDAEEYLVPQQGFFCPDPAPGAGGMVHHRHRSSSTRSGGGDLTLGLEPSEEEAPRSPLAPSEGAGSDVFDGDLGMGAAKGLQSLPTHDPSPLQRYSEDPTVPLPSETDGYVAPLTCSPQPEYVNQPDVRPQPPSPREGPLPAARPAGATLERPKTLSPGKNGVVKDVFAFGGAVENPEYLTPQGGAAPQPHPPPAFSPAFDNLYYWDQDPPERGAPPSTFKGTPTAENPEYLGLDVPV

[3] = SK-BR-3 cell growth inhibitors, pilot screen, 24 h, human (AID 572;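 active means viability at or below 10% of carrier control in both of two separate runs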;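 further: compound exposure lasted between 18 and 24 h rather than exactly 24 h; 100% = carrier-treated control wells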); details: SK-BR-3 viability, CellTiter-Glo luminescence, at 10 µM, stronger effect = lower value
[4] = HUVEC growth inhibition – cell-based, human, primary screen (AID 575;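 active means viability at or below 30% in both replicate assays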;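 further: 100% = median of untreated cell wells with 0.1% DMSO on each plate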); details: HUVEC proliferation, CellTiter-Glo luminescence, 72 h; at 10 µM; stronger effect = lower value
[5] = growth inhibitors of H69AR lung tumor, primary screen, human, duplicate replicates (AID 580;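 active means viability at or under a set limit in both replicates, limit being median viability minus 3 SD, cut at about 48% in these data, passing the limit was not always enough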;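 further: 100% = mean luminescence of untreated wells and 0% = no signal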); details: H69AR lung tumor cells viability, ATP luminescence, 72 h; at 10 µM; stronger effect = lower value
[6] = reversal of MRP1-mediated doxorubicin resistance, pilot screen, H69AR cells, doxorubicin co-treatment (AID 601;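 active means viability loss from added drug above about 55%, and viability with drug at most 40%, in both replicates, limit read from the data, passing the limit was not always enough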); details: CellTiter-Glo, 72 h, at 10 µM; for differential viability (reversal): stronger effect = higher value
[7] = 384-well plate pilot, post-Golgi transport modulator project, inhibition of yeast transport mutant growth (AID 636; in the data active means inhibition above about 31%); details: absorbance 615 nm, about 18 h, stronger effect = higher value
[8] = growth suppression of yeast trafficking mutant, preliminary HTS, modulators of trafficking downstream of Golgi apparatus project, 1536-format plate, OD 615 nm (AID 637); details: yeast transport mutant growth, absorbance 615 nm, 18 h; stronger effect = higher value
[9] = OD615 S. cerevisiae growth inhibition, permissive medium, pilot counter-assay, permissive growth control for S. cerevisiae lifespan shortening project (AID 705;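 active means growth inhibition above 25% in both replicates, a cutoff set 3 SD above the mean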); details: OD615, 24 h, at 10 µM, stronger effect = higher value
[10] = Restrictive medium S. cerevisiae growth inhibition, OD615, pilot screen of yeast lifespan reduction project, restrictive growth control (AID 706;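 active means growth inhibition above a set limit, 3 SD over mean compound inhibition, in both replicates, cut at about 43% in these data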;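 further: modified DeaD lifespan yeast strain shifted to restrictive glucose medium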); details: OD615, 48 h, at 10 µM, stronger effect = higher value
[11] = viability gain of MRP-1-high H69AR cells under doxorubicin, pilot screen, MRP-1 activator project, CellTiter-Glo, duplicate (AID 807;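 active means viability increase at or above a cutoff of the median across tested compounds plus 3 SD, cut at about 8.5% in these data, passing the limit was not always enough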;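 further: compound pretreatment 18-22 h then 72 h combined with doxorubicin; 0% = doxorubicin alone and 100% = vehicle without doxorubicin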); details: H69AR viability with doxorubicin, CellTiter-Glo luminescence; at 10 µM; stronger effect = higher value
[12] = growth suppression of beta-catenin knockout HCT116, pilot screen, human colon tumor cells (AID 823;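 active means cell viability at or below a set limit in both duplicate runs, the limit being the all-compound median minus 4 SD, cut at about 23% in these data, passing the limit was not always enough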;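 further: 0% = wells killed by 20 µM Hyamine and 100% = untreated DMSO cell wells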); details: CellTiter-Glo, 60 h, at 10 µM, stronger effect = lower value
[13] = growth suppression of PTEN-deleted HCT116, pilot screen, cell-based, HCT116 clonal line, CellTiter-Glo (AID 824;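 active means viability at or below 27.92% in each of two runs, the all-compound median minus 4 SD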;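 further: 0% = 20 µM Hyamine control and 100% = vehicle cell control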); details: 60 h, at 10 µM, stronger effect = lower value
[14] = inhibitors of the yeast RAM network, pilot screen, dse1pr::URA3 reporter, 5-FOA selection (AID 869;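 active means inhibition over a set limit, the all-compound mean plus 3 SD, in both replicate runs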;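 further: 0% = DMSO wells with no growth and 100% = 10 µM 1-NA-PP1 with full growth; RAM network block rescues cells from 5-FOA so hits raise OD615 growth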); details: S. cerevisiae dse1pr::URA3 5-FOA growth, OD615, 2 d; at 10 µM; stronger effect = higher value; strain carries analog-sensitive mutant Cbk1 kinase
[15] = RAM signaling pathway blockade in yeast – S. cerevisiae, Pdr1DBD-CYC8 efflux-inhibited sensitized strain, primary screen (AID 1298;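 active means RAM network inhibition above 8.4% in each of two replicates, 3 SD over the compound average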;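 further: 0% = DMSO untreated cells without growth and 100% = 10 µM 1-NA-PP1 full growth; higher means more yeast growth rescued from 5-FOA killing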); details: S. cerevisiae cbk1-as DSE1-URA3 strain, 5-FOA growth OD615, 2 d; at 50 µM; stronger effect = higher value
[16] = H69AR cells + 2 uM doxorubicin, measured here: viability with 2 uM doxorubicin, stronger effect = lower value
[17] = H69AR cells, compound alone cytotoxicity

Structure (SMILES)	viability [1] [%]	Her2 level [2]	viability [3]	viability [4]	viability [5]	differential viability (reversal) ([6]; H69AR cells + 2 uM doxorubicin)	viability [6, 16] [%]	viability [6, 17] [%]	inhibition [7]	inhibition [8]	growth inhibition [9]	growth inhibition [10]	viability increase [11]	viability [12]	viability [13]	inhibition [14]	RAM network inhibition [15]
CCC(C)NC(=O)CS(=O)(=O)Cc1nc(-c2cccc(OC)c2)oc1C (stereo not given)	80.5	98% (inactive)	80.5% (inactive)	97.6% (inactive)	91.4% (inactive)	-8.61% (inactive)	100	91.4	-2% (inactive)	-0.66% (inactive)	3.02% (inactive)	9.5% (inactive)	0.02% (inactive)	91.9% (inactive)	93.5% (inactive)	0.02% (inactive)	3.92% (inactive)
CCOc1cccc(OCCCCn2ccnc2)c1	87	75.5% (inactive)	87% (inactive)	97.3% (inactive)	85.4% (inactive)	-3.44% (inactive)	88.8	85.4	3.92% (inactive)	-2.46% (inactive)	-3.35% (inactive)	-16.8% (inactive)	-0.4% (inactive)	49% (inactive)	62.3% (inactive)	2.19% (inactive)	1.84% (inactive)
CCOc1cc(C2NC(=O)NC(O)(C(F)(F)F)C2C(=O)c2ccccc2)ccc1OC (stereo not given)	108	110% (inactive)	108% (inactive)	104% (inactive)	102% (inactive)	5.23% (inactive)	96.6	102	-4.46% (inactive)	-8.2% (inactive)	-0.49% (inactive)	19.4% (inactive)	-0.8% (inactive)	109% (inactive)	97.8% (inactive)	0.24% (inactive)	0.2% (inactive)
Cc1cn2c(-c3ccc(Cl)cc3)nnc2s1	96	92.5% (inactive)	96% (inactive)	74.7% (inactive)	95.2% (inactive)	-3.87% (inactive)	99.1	95.2	-3.87% (inactive)	4.67% (inactive)	-8.55% (inactive)	16.2% (inactive)	-0.6% (inactive)	97.6% (inactive)	90.3% (inactive)	2.66% (inactive)	4.88% (inactive)
CCOC(=O)C1CCN(Cc2ccc(OC)c(C)c2OC)CC1	88.5	97.5% (inactive)	88.5% (inactive)	108% (inactive)	86.9% (inactive)	3.22% (inactive)	83.7	86.9	-2.4% (inactive)	-7.1% (inactive)	-2.98% (inactive)	2.96% (inactive)	-4.57% (inactive)	78.3% (inactive)	80.3% (inactive)	1.16% (inactive)	1.41% (inactive)
COc1cccc(-c2nc3n(n2)C(c2ccccc2Cl)C(C(N)=O)=C(C)N3)c1 (stereo not given)	91	94% (inactive)	91% (inactive)	74.3% (inactive)	90.4% (inactive)	14.6% (inactive)	75.8	90.4	-0.8% (inactive)	-5.17% (inactive)	-7.99% (inactive)	-0.24% (inactive)	-3.31% (inactive)	82.8% (inactive)	82.2% (inactive)	0.735% (inactive)	3.45% (inactive)
CCn1c(=O)cc(OCC(=O)Nc2nc(C)cs2)c2ccccc21	83.5	84.5% (inactive)	83.5% (inactive)	61.6% (inactive)	94.8% (inactive)	2.11% (inactive)	92.7	94.8	-3.73% (inactive)	-1.67% (inactive)	-10.5% (inactive)	-9.12% (inactive)	-2.41% (inactive)	93.2% (inactive)	86.9% (inactive)	1.33% (inactive)	2.84% (inactive)
CC(CCC(=O)Nc1nncs1)C(=O)O (stereo not given)	124	110% (inactive)	124% (inactive)	101% (inactive)	85.9% (inactive)	-0.74% (inactive)	86.6	85.9	-3.2% (inactive)	8.33% (inactive)	-8.12% (inactive)	-5.29% (inactive)	0.04% (inactive)	108% (inactive)	95.9% (inactive)	0.135% (inactive)	-0.05% (inactive)
Cn1cccc1Cc1nnc(SCC(=O)NCC2CCCO2)n1-c1ccc(F)cc1 (stereo not given)	97.5	90% (inactive)	97.5% (inactive)	106% (inactive)	91% (inactive)	0.18% (inactive)	90.9	91	-4.93% (inactive)	-2.33% (inactive)	-11.2% (inactive)	-5.59% (inactive)	-1.1% (inactive)	108% (inactive)	94.7% (inactive)	0.02% (inactive)	6.15% (inactive)
COC(=O)C1=C(C)Nc2nnnn2C1c1ccc(Cl)cc1Cl (stereo not given)	110	80% (inactive)	110% (inactive)	114% (inactive)	93.3% (inactive)	-5.04% (inactive)	98.4	93.3	-1.97% (inactive)	-0.63% (inactive)	2.67% (inactive)	-1.33% (inactive)	-5.06% (inactive)	98% (inactive)	91.5% (inactive)	0.54% (inactive)	0.11% (inactive)
